Test results reported in paper PMC7862700, “An all-to-all approach to the identification of sequence-specific readers for epigenetic DNA modifications on cytosine”.

Legend:
Assay in all cases: DAPPL (digital affinity profiling via proximity ligation, sequencing); 10 mM Tris-HCl pH 7.5, 50 mM NaCl, 1 mM DTT, 4% glycerol, room temperature, 30 min; GST-TFs on glutathione beads, 16-mer random dsDNA library, 0.1% formaldehyde crosslink after washing; high values mean tight binding
FEV = target: T1, FEV (Homo sapiens, UniProt Q99581 1-238); details: protein: recombinant; tags: N-terminal GST; dsDNA, one strand shown
T1 sequence: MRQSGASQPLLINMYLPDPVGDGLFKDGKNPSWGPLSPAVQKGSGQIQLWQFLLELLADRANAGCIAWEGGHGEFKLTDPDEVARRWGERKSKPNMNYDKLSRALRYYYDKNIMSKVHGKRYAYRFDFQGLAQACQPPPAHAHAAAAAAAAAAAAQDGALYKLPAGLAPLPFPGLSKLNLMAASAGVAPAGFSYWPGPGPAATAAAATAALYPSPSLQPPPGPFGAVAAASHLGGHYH
In short: (§1)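 Yeast served to express human transcription factors as GST fusions, which were then captured on glutathione beads and labelled with DNA barcodes. Pooled with a tag-only sample, they were incubated with 200 nmole of a 16-mer random double-stranded DNA library for 30 min at room temperature in Tris/NaCl/DTT/glycerol buffer, washed, crosslinked with 0.1% formaldehyde, ligated by proximity, amplified by PCR and sequenced. Dividing each hexamer's read frequency for a factor by its frequency for the tag-only sample gives the binding signal.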

ETV5 = ETV5 (Homo sapiens, UniProt P41161 1-510); details: protein: recombinant; tags: N-terminal GST; dsDNA, one strand shown
Sequence of ETV5 (P41161 whole entry): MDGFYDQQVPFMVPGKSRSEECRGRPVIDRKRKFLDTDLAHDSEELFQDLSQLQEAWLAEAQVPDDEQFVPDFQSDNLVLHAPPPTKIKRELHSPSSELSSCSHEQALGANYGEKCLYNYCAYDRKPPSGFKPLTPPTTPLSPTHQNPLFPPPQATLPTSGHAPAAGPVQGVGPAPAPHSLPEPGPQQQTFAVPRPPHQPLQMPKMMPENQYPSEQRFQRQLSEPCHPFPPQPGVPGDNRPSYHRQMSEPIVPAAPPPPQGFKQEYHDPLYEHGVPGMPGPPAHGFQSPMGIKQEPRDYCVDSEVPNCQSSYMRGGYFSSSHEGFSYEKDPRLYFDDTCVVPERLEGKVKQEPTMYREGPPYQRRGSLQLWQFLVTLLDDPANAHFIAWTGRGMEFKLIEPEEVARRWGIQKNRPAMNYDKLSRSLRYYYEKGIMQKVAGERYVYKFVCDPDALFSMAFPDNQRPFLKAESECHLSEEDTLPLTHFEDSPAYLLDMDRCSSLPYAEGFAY
In short: as §1

HSF1 = HSF1 (Homo sapiens, UniProt Q00613 1-529); details: protein: recombinant; tags: N-terminal GST; chain copies: 3; dsDNA, one strand shown
Sequence of HSF1 (Q00613 whole entry): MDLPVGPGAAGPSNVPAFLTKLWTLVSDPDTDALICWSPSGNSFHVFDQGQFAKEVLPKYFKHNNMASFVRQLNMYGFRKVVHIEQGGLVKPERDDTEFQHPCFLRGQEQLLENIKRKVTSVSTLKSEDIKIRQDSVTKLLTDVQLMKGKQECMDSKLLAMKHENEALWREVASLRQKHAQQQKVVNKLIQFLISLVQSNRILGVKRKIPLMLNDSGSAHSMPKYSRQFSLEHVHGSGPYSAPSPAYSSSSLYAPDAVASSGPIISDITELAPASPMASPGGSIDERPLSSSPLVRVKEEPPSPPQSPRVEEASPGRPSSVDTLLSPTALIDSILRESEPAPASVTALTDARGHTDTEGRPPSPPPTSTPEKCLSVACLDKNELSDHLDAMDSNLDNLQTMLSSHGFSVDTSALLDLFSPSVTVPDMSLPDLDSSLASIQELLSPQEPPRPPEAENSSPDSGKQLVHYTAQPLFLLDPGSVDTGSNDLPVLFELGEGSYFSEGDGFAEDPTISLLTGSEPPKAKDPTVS
In short: as §1

SPIC = target: T2, SPIC (Homo sapiens, UniProt Q8N5J4 1-248); details: protein: recombinant; tags: N-terminal GST; dsDNA, one strand shown
T2 sequence: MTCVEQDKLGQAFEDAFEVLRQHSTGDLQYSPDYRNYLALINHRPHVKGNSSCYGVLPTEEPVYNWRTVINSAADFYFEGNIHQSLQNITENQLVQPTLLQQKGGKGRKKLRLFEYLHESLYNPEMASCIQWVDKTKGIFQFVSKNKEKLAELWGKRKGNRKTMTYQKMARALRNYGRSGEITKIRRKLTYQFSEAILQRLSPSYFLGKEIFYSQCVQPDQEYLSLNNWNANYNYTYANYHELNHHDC
In short: as §1

ELF4 = ELF4 (Homo sapiens, UniProt Q99607 1-663); details: protein: recombinant; tags: N-terminal GST; dsDNA, one strand shown
Sequence of ELF4 (Q99607 whole entry): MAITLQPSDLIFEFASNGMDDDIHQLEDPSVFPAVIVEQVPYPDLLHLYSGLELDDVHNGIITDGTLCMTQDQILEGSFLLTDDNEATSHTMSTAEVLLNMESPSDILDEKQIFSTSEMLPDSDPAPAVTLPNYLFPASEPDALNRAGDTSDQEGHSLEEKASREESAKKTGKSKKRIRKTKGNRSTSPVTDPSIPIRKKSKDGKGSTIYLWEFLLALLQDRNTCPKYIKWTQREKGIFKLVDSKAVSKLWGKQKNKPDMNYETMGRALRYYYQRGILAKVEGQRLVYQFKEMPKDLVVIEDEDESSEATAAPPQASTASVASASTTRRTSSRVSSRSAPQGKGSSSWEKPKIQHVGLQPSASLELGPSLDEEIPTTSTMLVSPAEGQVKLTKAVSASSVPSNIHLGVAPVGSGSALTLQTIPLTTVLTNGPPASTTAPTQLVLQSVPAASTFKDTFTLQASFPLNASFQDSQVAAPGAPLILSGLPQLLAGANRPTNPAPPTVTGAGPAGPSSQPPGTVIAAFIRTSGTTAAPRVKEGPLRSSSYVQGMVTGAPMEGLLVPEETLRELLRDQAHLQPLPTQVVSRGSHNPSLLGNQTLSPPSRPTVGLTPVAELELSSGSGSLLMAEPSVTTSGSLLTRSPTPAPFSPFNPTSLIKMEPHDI
In short: as §1

ELK4 = target: T3, ELK4 (Homo sapiens, UniProt P28324-2 1-405); details: protein: recombinant; tags: N-terminal GST; dsDNA, one strand shown
T3 sequence: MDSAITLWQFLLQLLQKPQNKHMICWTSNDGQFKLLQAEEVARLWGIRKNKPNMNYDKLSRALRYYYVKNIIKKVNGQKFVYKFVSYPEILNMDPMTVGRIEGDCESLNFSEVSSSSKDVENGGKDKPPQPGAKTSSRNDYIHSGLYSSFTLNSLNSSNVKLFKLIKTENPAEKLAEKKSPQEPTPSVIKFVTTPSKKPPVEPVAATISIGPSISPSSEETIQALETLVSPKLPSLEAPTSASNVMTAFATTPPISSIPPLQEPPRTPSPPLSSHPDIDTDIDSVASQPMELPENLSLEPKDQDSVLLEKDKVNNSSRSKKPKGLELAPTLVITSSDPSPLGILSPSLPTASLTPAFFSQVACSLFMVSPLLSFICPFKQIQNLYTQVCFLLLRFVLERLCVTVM
In short: as §1

ETV2 = target: T4, ETV2 (Homo sapiens, UniProt O00321 1-342); details: protein: recombinant; tags: N-terminal GST; dsDNA, one strand shown
T4 sequence: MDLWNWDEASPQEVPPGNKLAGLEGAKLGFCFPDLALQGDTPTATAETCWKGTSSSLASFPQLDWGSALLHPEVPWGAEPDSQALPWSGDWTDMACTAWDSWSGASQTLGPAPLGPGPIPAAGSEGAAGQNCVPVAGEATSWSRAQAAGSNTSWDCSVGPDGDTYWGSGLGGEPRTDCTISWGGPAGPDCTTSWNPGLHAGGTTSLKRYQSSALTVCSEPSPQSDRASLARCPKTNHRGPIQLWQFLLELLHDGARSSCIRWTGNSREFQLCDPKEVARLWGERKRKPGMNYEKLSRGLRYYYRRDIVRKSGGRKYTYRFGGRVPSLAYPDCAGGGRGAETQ
In short: as §1

ELF3 = target: T5, ELF3 (Homo sapiens, UniProt P78545 1-371); details: protein: recombinant; tags: N-terminal GST; dsDNA, one strand shown
T5 sequence: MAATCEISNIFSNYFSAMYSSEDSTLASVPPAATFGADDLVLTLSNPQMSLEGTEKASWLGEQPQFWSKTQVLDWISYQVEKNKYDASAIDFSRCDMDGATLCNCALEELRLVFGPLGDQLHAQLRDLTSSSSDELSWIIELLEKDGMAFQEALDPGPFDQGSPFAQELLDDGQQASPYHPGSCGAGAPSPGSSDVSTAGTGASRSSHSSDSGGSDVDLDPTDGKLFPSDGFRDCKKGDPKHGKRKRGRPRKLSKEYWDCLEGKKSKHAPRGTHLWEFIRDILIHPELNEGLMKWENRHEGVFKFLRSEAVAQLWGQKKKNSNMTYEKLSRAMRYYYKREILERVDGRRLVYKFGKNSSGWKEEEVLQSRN
In short: as §1

CRX = CRX (Homo sapiens, UniProt O43186 1-299); details: protein: recombinant; tags: N-terminal GST; dsDNA, one strand shown
Sequence of CRX (O43186 whole entry): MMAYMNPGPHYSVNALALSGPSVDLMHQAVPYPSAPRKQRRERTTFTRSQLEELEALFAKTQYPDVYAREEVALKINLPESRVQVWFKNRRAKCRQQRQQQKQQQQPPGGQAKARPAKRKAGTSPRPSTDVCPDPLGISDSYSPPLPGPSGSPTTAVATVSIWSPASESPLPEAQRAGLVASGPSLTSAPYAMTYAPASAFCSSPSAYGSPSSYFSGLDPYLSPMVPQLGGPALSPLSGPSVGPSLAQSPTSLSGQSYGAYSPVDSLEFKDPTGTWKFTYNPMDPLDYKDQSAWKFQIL
In short: as §1

ETV1 = ETV1 (Homo sapiens, UniProt P50549 1-477); details: protein: recombinant; tags: N-terminal GST; dsDNA, one strand shown
Sequence of ETV1 (P50549 whole entry): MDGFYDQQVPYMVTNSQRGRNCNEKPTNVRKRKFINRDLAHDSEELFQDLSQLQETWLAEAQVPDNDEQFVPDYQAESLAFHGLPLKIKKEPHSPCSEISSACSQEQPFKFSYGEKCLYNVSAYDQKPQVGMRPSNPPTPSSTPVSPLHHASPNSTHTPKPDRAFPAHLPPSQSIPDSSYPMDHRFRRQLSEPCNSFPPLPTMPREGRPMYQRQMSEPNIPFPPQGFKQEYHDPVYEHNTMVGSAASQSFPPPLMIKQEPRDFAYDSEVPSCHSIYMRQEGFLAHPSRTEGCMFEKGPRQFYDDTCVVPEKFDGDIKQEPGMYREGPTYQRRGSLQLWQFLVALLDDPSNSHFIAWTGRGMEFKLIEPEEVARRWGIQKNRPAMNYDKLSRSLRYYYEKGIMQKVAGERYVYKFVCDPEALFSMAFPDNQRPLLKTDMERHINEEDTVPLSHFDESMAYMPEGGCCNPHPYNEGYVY
In short: as §1

ERF = target: T6, ERF (Homo sapiens, UniProt P50548 1-548); details: protein: recombinant; tags: N-terminal GST; dsDNA, one strand shown
T6 sequence: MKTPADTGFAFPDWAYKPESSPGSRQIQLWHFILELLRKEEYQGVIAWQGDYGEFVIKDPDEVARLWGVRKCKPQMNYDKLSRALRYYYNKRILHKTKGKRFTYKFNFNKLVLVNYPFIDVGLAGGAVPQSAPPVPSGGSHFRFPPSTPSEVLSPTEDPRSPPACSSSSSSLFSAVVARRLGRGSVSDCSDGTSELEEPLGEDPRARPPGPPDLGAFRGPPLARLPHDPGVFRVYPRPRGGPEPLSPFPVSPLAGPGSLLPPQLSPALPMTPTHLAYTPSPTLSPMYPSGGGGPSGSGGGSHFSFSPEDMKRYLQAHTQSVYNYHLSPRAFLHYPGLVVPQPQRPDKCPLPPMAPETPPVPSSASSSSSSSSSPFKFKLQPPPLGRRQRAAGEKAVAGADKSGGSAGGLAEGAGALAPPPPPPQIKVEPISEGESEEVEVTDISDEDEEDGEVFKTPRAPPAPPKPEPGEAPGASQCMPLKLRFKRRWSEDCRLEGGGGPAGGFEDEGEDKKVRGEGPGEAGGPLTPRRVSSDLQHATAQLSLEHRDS
In short: as §1

ETV3L = target: T7, ETV3L (Homo sapiens, UniProt Q6ZN32 1-361); details: protein: recombinant; tags: N-terminal GST; dsDNA, one strand shown
T7 sequence: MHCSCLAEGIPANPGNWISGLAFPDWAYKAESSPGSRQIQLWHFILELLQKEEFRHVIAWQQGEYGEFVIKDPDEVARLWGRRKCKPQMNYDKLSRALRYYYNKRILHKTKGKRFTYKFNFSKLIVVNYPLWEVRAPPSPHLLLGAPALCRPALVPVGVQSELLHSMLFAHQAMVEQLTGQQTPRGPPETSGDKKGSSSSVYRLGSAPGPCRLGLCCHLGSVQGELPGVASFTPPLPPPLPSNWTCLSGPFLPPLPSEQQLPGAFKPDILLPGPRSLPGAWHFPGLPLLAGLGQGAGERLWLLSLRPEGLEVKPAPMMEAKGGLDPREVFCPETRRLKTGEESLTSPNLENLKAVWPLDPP
In short: as §1

ETS2 = target: T8, ETS2 (Homo sapiens, UniProt P15036 1-469); details: protein: recombinant; tags: N-terminal GST; dsDNA, one strand shown
T8 sequence: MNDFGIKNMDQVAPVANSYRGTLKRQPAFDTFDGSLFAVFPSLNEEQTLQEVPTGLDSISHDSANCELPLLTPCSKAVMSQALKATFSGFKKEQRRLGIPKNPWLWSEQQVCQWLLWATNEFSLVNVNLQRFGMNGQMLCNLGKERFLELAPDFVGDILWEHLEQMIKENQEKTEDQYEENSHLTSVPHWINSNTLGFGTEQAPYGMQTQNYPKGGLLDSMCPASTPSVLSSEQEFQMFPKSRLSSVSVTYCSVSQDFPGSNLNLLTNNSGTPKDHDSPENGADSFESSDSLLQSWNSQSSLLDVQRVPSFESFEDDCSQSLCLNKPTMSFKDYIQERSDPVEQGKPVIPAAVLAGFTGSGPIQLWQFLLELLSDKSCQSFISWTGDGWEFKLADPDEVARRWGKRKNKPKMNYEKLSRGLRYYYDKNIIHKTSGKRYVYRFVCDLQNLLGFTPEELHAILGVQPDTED
In short: as §1

SPDEF = target: T9, SPDEF (Homo sapiens, UniProt O95238 1-335); details: protein: recombinant; tags: N-terminal GST; dsDNA, one strand shown
T9 sequence: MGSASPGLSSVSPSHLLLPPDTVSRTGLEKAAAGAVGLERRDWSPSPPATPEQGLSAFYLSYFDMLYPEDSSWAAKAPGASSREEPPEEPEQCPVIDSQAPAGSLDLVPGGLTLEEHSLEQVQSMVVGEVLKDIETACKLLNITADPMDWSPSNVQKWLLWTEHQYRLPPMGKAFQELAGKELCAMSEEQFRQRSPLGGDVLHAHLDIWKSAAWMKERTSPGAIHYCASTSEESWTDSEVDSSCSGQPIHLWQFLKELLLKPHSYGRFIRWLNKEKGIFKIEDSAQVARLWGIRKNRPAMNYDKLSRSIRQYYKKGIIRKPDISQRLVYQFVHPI
In short: as §1

ETV7 = target: T10, ETV7 (Homo sapiens, UniProt Q9Y603 1-341); details: protein: recombinant; tags: N-terminal GST; dsDNA, one strand shown
T10 sequence: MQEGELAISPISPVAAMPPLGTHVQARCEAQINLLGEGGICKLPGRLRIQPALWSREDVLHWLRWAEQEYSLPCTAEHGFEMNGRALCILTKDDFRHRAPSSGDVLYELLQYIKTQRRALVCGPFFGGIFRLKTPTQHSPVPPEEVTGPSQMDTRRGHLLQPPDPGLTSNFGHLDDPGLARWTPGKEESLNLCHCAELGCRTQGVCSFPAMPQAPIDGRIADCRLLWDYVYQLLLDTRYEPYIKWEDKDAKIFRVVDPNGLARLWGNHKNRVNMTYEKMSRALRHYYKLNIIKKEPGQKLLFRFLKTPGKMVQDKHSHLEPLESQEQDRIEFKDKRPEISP
In short: as §1

ELF5 = target: T11, ELF5 (Homo sapiens, UniProt Q9UKW6-2 1-255); details: protein: recombinant; tags: N-terminal GST; dsDNA, one strand shown
T11 sequence: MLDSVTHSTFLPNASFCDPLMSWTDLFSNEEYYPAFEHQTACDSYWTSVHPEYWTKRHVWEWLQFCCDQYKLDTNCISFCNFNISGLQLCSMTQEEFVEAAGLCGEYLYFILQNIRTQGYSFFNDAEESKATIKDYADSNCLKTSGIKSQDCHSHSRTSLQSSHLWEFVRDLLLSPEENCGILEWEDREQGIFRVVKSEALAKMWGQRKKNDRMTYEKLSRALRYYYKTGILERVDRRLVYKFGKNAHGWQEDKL
In short: as §1

ETV3 = target: T12, ETV3 (Homo sapiens, UniProt P41162-2 1-143); details: protein: recombinant; tags: N-terminal GST; dsDNA, one strand shown
T12 sequence: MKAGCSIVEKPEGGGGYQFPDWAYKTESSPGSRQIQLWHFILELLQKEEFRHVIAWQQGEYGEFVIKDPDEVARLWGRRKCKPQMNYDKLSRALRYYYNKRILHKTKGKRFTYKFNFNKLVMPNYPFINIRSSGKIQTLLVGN
In short: as §1

ETV6 = ETV6 (Homo sapiens, UniProt P41212 1-452); details: protein: recombinant; tags: N-terminal GST; dsDNA, one strand shown
Sequence of ETV6 (P41212 whole entry): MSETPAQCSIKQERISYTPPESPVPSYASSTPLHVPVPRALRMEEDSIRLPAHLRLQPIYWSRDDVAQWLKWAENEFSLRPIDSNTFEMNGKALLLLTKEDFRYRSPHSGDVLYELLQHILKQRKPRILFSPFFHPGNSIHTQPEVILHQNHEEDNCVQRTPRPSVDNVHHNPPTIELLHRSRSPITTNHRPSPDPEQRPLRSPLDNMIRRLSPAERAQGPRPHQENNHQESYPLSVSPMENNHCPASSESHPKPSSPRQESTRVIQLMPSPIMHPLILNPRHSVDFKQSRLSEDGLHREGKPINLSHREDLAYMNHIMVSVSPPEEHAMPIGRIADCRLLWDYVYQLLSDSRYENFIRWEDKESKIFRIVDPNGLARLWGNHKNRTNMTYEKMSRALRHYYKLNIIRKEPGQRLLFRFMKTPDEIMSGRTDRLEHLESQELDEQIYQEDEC
In short: as §1

Sequence: AATAAC
- binding signal (FEV): 1.25 fold enrichment (6-mer frequency, TF over GST control)
- binding signal (ETV5): 1.3 fold enrichment (6-mer frequency, TF over GST control)
- binding signal (HSF1): 1.27 fold enrichment (6-mer frequency, TF over GST control)
- binding signal (SPIC): 1.42 fold enrichment (6-mer frequency, TF over GST control)
- binding signal (ELF4): 1.32 fold enrichment (6-mer frequency, TF over GST control)
- binding signal (ELK4): 1.13 fold enrichment (6-mer frequency, TF over GST control)
- binding signal (ETV2): 1.31 fold enrichment (6-mer frequency, TF over GST control)
- binding signal (ELF3): 1.25 fold enrichment (6-mer frequency, TF over GST control)
- binding signal (CRX): 1.32 fold enrichment (6-mer frequency, TF over GST control)
- binding signal (ETV1): 1.15 fold enrichment (6-mer frequency, TF over GST control)
- binding signal (ERF): 1.33 fold enrichment (6-mer frequency, TF over GST control)
- binding signal (ETV3L): 1.22 fold enrichment (6-mer frequency, TF over GST control)
- binding signal (ETS2): 1.27 fold enrichment (6-mer frequency, TF over GST control)
- binding signal (SPDEF): 1.21 fold enrichment (6-mer frequency, TF over GST control)
- binding signal (ETV7): 1.25 fold enrichment (6-mer frequency, TF over GST control)
- binding signal (ELF5): 1.31 fold enrichment (6-mer frequency, TF over GST control)
- binding signal (ETV3): 1.23 fold enrichment (6-mer frequency, TF over GST control)
- binding signal (ETV6): 1.36 fold enrichment (6-mer frequency, TF over GST control)
